From PubChem
Only a selection was taken, and hits are over-represented in it overall.
GRP78 ERSR act – induces the endoplasmic reticulum stress response in human glioma cells | U87-MG GRP78 promoter luciferase reporter, 16 h | Potency, µM, without a hit: at the highest dose activation, hits mostly activators | 0.02% of 420,000 active; also: potency is read from the fitted curve at half-maximal effect; series mostly up to about 76 µM; % of control where 0% means no effect; nearly all actives have a fitted effect of over 35% in size
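Stably transfected U87-MG glioma cells carrying a GRP78-based luciferase sensor; 16 h compound incubation. Luminescence end-point read 10 min after Bright-Glo addition at room temperature.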
N370S GC mod – inhibits or activates N370S mutant glucocerebrosidase; P04062; N370S GC spleen homogenate, 4MU-glucoside fluorescence; Potency, µM (top dose mostly 59.4 µM), for the others: at the highest dose activity change, negative = inhibition, most hits filed as inhibitors; 0.092% of 330,000 active;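 also: potency is read from the fitted curve at half-maximal effect; 0% = full enzyme activity and -100% = no enzyme basal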
CBFb RUNX1 block – CBF-beta/RUNX1 interaction disruption. Potency, µM (top dose mostly 59.8 µM), for the others: top-dose activity, negative = inhibition, actives largely listed as inhibitors. AlphaScreen CBFb-His/RUNX1-biotin binding, biochemical. Q01196+Q13951. 230,000 tested, under 10 active. AID 1477; also: % of control where 0% means no effect
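Compounds were screened at multiple concentrations against a preformed CBF-beta(His)/RUNX1(biotin) complex (30 nM of each) for 15 min at room temperature, followed by 90 min with nickel and streptavidin beads and AlphaScreen reading.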
Apoferritin bind – binds horse apoferritin like a general anesthetic; apoferritin/1-aminoanthracene competitive binding, fluorescence; Potency, µM (titrated, usually from 77.5 µM), without a hit: at the top dose activity change, negative = displacement, most hits filed as inhibitors; 0.074% of 350,000 active; also: potency is read from the fitted curve at half-maximal effect; % is scaled to controls: 0 for no effect and ±100 for the full control effect; nearly all actives have a fitted effect of over 20% in size
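Horse-spleen apoferritin (10 uM) in 50% saturated 1-aminoanthracene in PBS was incubated 10 min at room temperature with compound. Fluorescence (ex 380, em 535 nm) was normalized to free and bound 1-AMA, with concentration-response fitted by a four-parameter Hill equation.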
ClpP mod – qHTS Assay for Activators of ClpP. purified B. subtilis ClpP, FRET peptide cleavage, 20 min. Potency, µM (top dose mostly 57.5 µM), inactives show top-dose activity change, negative = active. 1.9% of 340,000 active. AID 651965, 2013; active = well fitted falling curve with a large enough effect; inconclusive = small, poorly fitted or top-dose-only effect; inactive = no such curve, though single readings can be large or run the other way; also: potency is read from the fitted curve at half-maximal effect; the source files actives as falling curves though it sought activators and does not explain the sign; nearly all actives have a fitted effect of over 65% in size
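Buffer: 100 mM Tris/HCl pH8, 100 mM KCl, 0.05% low protease BSA, 2.5% glycerol, 0.01% Tween-20. ClpP 10 microg/mL final; 20 min RT; delta FRET normalized to ADEP and DMSO controls.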
Integrin act MD – integrin-mediated muscular dystrophy alleviation activation. alpha7betagal myoblasts, beta-gal FDG fluorescence, 48 h. AID 624291. 0.064% of 350,000 active. Potency, µM (highest dose often 38.3 µM), for inactives: at the highest dose activation, usual class: activators;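 also: potency is read from the fitted curve at half-maximal effect; 100% = response of the positive control SU9516; nearly all actives have a fitted effect of over 60% in size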
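Alpha7betagal+/- myoblasts (passage 13) were plated 16-24 hr, then exposed to compounds (1:260 dilution of DMSO stock) for 48 hours at 37C. After MPER lysis, β-galactosidase reporter activity was read as FDG fluorescence (ex 480/em 540) after 30 minutes.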
Numbers without * were called inactive; ? = inconclusive; . = no result given; [ ] = remark or other dose. Unless noted, calls follow the shape of the dose curve; as a rule, active = well fitted curve in the direction sought with a large enough effect; inconclusive = small, poorly fitted or top-dose-only effect, or another doubt; inactive = no such curve, though single readings can be large; an effect the other way counts as inactive or inconclusive.

SMILES	GRP78 ERSR act	N370S GC mod	CBFb RUNX1 block	Apoferritin bind	ClpP mod	Integrin act MD
COc1ccc2c(c1)CCc1cnc(-n3ncc(C(=O)N(C)CCc4ccccn4)c3C)nc1-2	-0.6%	.	.	.	.	.
CS(=O)(=O)c1ccc(-c2ccc3c(c2)CC(CNC(=O)C2(N4CCOCC4)CCCCC2)O3)cc1 (stereo not drawn)	-1.8%	.	.	.	.	.
Cc1cc2oc(=O)c(CC(=O)O)c(C)c2c2occ(-c3ccc(F)cc3)c12	2.4%	.	.	3.8%	28.2µM*	.
CC(=O)Nn1c(-c2ccccc2)cc2ccccc21	-6.5%	9.6%	0.4%	-7.9%	14.1µM*	7.5%
OC(CN1C2=NCCCN2c2ccccc21)c1ccc(Cl)cc1 (stereo not drawn)	-4.4%	-1.1%	6.7%	-4.3%	2.6%	24.2%
COc1ccc2c(c1)c(=O)oc1cc(OCC(=O)N3CCC(C)CC3)ccc12	18.0%	9.6%	-30.0%	10.5%	17.8µM*	-30.3%
COc1ccc(OC)c(CN2CCOc3ccc(CN4CCC(O)(c5cccnc5)CC4)cc3C2)c1	-2.9%	.	.	.	.	.
CCSC(=O)NC12CC3CC(CC(C3)C1)C2	-3.3%	8.7%	6.4%	8.91µM*	-0.5%	8.3%
CCOC(=O)C1CCN(C(=O)CCS(=O)(=O)c2ccc3c(c2)CCN3C(=O)CC)CC1	0.6%	-15.6%	-1.3%	-3.1%	20µM*	-7.8%
COc1ccccc1C(=O)NC(CCSC)C(=O)NNC(=O)c1ccc(F)cc1 (stereo not drawn)	-3.1%	0.4%	.	-1.6%	28.2µM*	12.3%
Clc1ccc2nc[nH]c2c1	-1.2%	.	.	.	-0.2%	.
Cc1ccc(S(=O)(=O)NC(CC(=O)NC2CCCC2)c2ccco2)cc1 (stereo not drawn)	-1.1%	-0.4%	9.0%	-8.7%	28.2µM*	-11.1%
CCOc1ccc(N(CC(=O)NCc2ccccc2Cl)S(=O)(=O)c2c(C)[nH]c(=O)[nH]c2=O)cc1	-6.5%	3.98µM*	.	-8.6%	-1.3%	23.6%
Cc1c(C(=O)C(=O)N2CCN(C)CC2)c2ccccc2n1C	-3.0%	-1.7%	-0.4%	-2.8%	12.6µM*	-7.2%
Cc1cc2n(n1)C(c1ccc(O)cc1)Nc1ccccc1-2 (stereo not drawn)	3.1%	-2.4%	2.3%	-11.3%	28.2µM*	-23.8%
Nc1nc2c3ccccc3nc(C3CC3)n2n1	-0.4%	0.6%	-5.0%	-5.2%	22.4µM*	-20.9%
OC1(c2cccnc2)CCN(Cc2ccc3c(c2)CN(Cc2ccc(F)c(F)c2)CCO3)CC1	-1.6%	.	.	.	.	.
Cc1cccc(CNC(=O)c2cnn(-c3ncc4c(n3)-c3ccccc3CC4)c2C2CC2)n1	4.8%	.	.	.	.	.
N#Cc1nc(-c2cccs2)oc1NCC1CCCO1 (stereo not drawn)	-1.5%	26.4%	2.0%	0.2%	24.4%	21.6%
CC(C)(CO)C(O)C(=O)NCCCC(=O)O (stereo not drawn)	-3.3%	.	.	.	.	.
COc1ccc(C2Nc3ccccc3C(=O)N2c2ccccc2)cc1CN1CCOCC1 (stereo not drawn)	0.8%	2.6%	2.1%	10.7%	.	-1.8%
O=C(CNS(=O)(=O)c1cccc(Cl)c1)Nc1ccc(-c2nc3ccccc3s2)cc1	1.7%	2.6%	1.3%	3.7%	-2.2%	-3.3%
CC(CCc1ccccn1)C(=O)c1ccccc1 (stereo not drawn)	3.1%	.	.	.	3.2%	0.2%
CC(C)c1ccc(OCC(=O)N2CCc3ccccc3C2)cc1	4.5%	7.2%	.	-14.5%	.	-5.6%
COC(=O)c1ccccc1C(=O)N1CCc2c(cnc(C)c2CNC(=O)c2ccccc2F)C1	-5.0%	.	.	.	.	.
SMILES	GRP78 ERSR act	N370S GC mod	CBFb RUNX1 block	Apoferritin bind	ClpP mod	Integrin act MD
O=C1Oc2ccccc2C(=O)C1C(CC(O)c1ccc(-c2ccc(Br)cc2)cc1)c1ccccc1 (stereo not drawn)	-0.6%	.	.	.	.	.
C(=C\c1ccnc2ccccc12)/c1cc2c3c(c1)CCCN3CCC2	1.5%	.	.	.	-0.4%	.
COc1ccc(CC(=O)NCCc2csc(-c3ccc(C(F)(F)F)cc3)n2)cc1	-2.6%	.	.	?	6.3%	.
Cc1nc(Nc2ccncc2)c2oc3ccccc3c2n1	-7.7%	-0.3%	1.2%	-12.7%	14.1µM*	-57.1%
COc1ccc(Cn2c(SCc3ccc(C(=O)NCc4ccc(C)cc4)cc3)nc3cccnc32)cc1	-6.6%	.	.	-1.4%	31.6µM*	.
CCOC(=O)Cc1c(C)c2ccc(N(CC)CC)cc2oc1=O	4.5%	-11.9%	?	411.2%	22.4µM*	-9.7%
CCN1CCN(S(=O)(=O)c2ccc(Oc3ccccc3OC)cc2)CC1	-1.6%	-16.6%	5.9%	-12.3%	20µM*	41.2%
COC(=O)c1ccc(-c2nc3ccc(C)cc3o2)cc1	-8.6%	-0.6%	7.0%	-3.3%	3.55µM*	-6.9%
Brc1c(CSc2nncn2-c2ccccc2)nc2sccn12	0.4%	9.9%	1.3%	-7.3%	-0.8%	4.9%
COc1ccc(CCNc2ncnc3c2cnn3-c2ccc(C)c(Cl)c2)cc1	-5.1%	.	.	-0.7%	-13.9%	.
CC1=C(C(=O)Nc2cc(C)ccn2)C(c2ccc(C)cc2)C2=C(CCCC2=O)N1 (stereo not drawn)	-0.7%	5.1%	5.2%	49.5%	28.2µM*	20.1%
Cc1ccc2oc(-c3ccc(NC(=O)c4cccnc4)cc3)nc2c1	7.4%	-2.8%	3.7%	-5.3%	51.3%	9.4%
COc1cc(OC)c2c(-c3cccc(-c4ccc(NC(C)=O)cc4)c3)cc(=O)oc2c1	-2.2%	2.1%	-14.7%	-6.8%[110 µM]	?	-24.2%
CC1=C(C#N)C(c2cn(-c3ccccc3)nc2-c2cccs2)C(C#N)=C(C)N1	1.1%	1.5%[2.35 µM]	6.4%	73.1%	35.5µM*	22.2%
O=C(CC1C(=O)NCCN1Cc1cccc(F)c1F)NCCCC1CCCC1 (stereo not drawn)	-5.4%	-18.6%	.	31.6µM*	1.9%	-28.7%
